According to PubChem BioAssay (NCATS):
Results filed as inconclusive are left out. Activity calls are given as the source filed them. Calls come from the whole dose curve; as a rule, active = well fitted curve in the direction sought with a large enough effect; inconclusive = small, poorly fitted or top-dose-only effect, or another doubt; inactive = no such curve, though single readings can be large; an effect the other way counts as inactive or inconclusive.

What was measured:
[1] = test system: HACAT; test: qHTS assay to identify novel small-molecules to repurpose for Merkel cell carcinoma treatment (AID 1296009); settings: MCC and control cell lines, CellTiter-Glo viability, 72 h; at 44.8 µM (top of the series) unless noted; note: nearly all actives have a fitted effect of over 60% in size
Summary of the method: (§1)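 After compound transfer in DMSO, plates were kept 72 hr at 37 degree celsius. Luminescent ATP signal from CellTiter-Glo served as viability measure, normalized against DMSO and no-cell controls.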

[2] = test system: HEK293T; test: as above; settings: MCC and control cell lines, CellTiter-Glo viability, 72 h; series mostly up to 44.8 µM
Summary of the method: as §1

[3] = test system: NIH3T3; test: as above; settings: MCC and control cell lines, CellTiter-Glo viability, 72 h; at 44.8 µM (top of the series) unless noted
Summary of the method: as §1

[4] = test system: C33A; test: Primary qHTS to identify gynecologic anti-cancer compounds using libraries of approved drugs and bioactive compounds (AID 1345084); settings: Gynecologic cancer cell panel viability, ATPlite luminescence, 48 h; series mostly up to 57.5 µM; note: % is set by controls: 0 for no effect and ±100 for the full control effect; nearly all actives have a fitted effect of over 55% in size
Summary of the method: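 Cells, 1,000 per well, were allowed to settle for 16 h at 37 C before compound addition. Five concentrations were tested for 48 h, and viability was read by ATPlite luminescence after 15 min at room temperature.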

CC1OC(OC2C(C)OC(OC3C(OC(=O)/C=C/c4ccc(O)cc4)C(CO)OC(OC4(COC(=O)/C=C/c5ccc(O)cc5)OC(CO)C(O)C4O)C3OC3OCC(O)(CO)C3O)C(O)C2O)C(O)C(O)C1O (configuration not stated)
inactive: outcome [1] inactive [at 9.27 µM] | outcome [2] inactive [at 9.27 µM] | outcome [3] inactive [at 9.27 µM] | activity change, negative = cytotoxicity [4] 4.08% [at 11.6 µM]

C=C1CCC2(OC1)OC1CC3C4CC=C5CC(O)CC(O[C@@H]6OC[C@@H](O)[C@H](O)[C@H]6O)C5(C)C4CCC3(C)C1(O)C2C (some centres not stated)
inactive: outcome [1] inactive [at 17.4 µM] | Potency [2] | outcome [3] inactive [at 17.4 µM] | Potency [4]

C=C1[C@@H]2CC[C@@]3(C)[C@H](c4ccoc4)OC(=O)C[C@]13O[C@H]1CC(=O)C(C)(C)[C@H](CC(=O)OC)[C@]12C
inactive: outcome [1] inactive [at 17.4 µM] | Potency [2] | outcome [3] inactive [at 17.4 µM] | Potency [4]

CCOC(=O)[C@H](CCc1ccccc1)N[C@@H](C)C(=O)N1C2CCCCC2C[C@H]1C(=O)O (some centres not stated)
inactive: outcome [1] | Potency [2] | outcome [3] | Potency [4]

COc1cc2c(cc1OC)CN(C(=O)[C@@H](NCc1ccncc1)C(C)(C)C)CC2
inactive: outcome [1] | Potency [2] | outcome [3] | Potency [4]

CC(=O)OCC1=C[C@H](O)[C@@H]2C(C(=O)O)=CO[C@@H](O[C@@H]3O[C@H](CO)[C@@H](O)[C@H](O)[C@H]3O)[C@H]12
inactive: outcome [1] inactive [at 17.4 µM] | Potency [2] | outcome [3] inactive [at 17.4 µM] | Potency [4]

CC1(C)CC[C@]2(C(=O)O[C@@H]3O[C@H](CO)[C@@H](O)[C@H](O)[C@H]3O)CC[C@]3(C)C(=CCC4[C@@]5(C)C[C@@H](O)[C@H](O)C(CO)(CO)C5CC[C@]43C)C2[C@@H]1O (some centres not stated)
inactive: outcome [1] inactive [at 17.4 µM] | Potency [2] | outcome [3] inactive [at 17.4 µM] | Potency [4]

Cc1nnc(C(C)C)n1C1CC2CCC(C1)N2CC[C@H](NC(=O)C1CCC(F)(F)CC1)c1ccccc1 (some centres not stated)
inactive: outcome [1] | Potency [2] | outcome [3] | Potency [4]

COc1ccc(C(O[C@@H]2O[C@H](CO)[C@@H](O)[C@H](O)[C@H]2O)C(CO)Oc2ccc(/C=C/CO)cc2OC)cc1O (some centres not stated)
inactive: outcome [1] inactive [at 17.4 µM] | Potency [2] | outcome [3] inactive [at 17.4 µM] | Potency [4]

COc1cc(/C=C/C(=O)OC2CC(C)=C(C(=O)O)/C2=C/CO[C@@H]2O[C@H](CO)[C@@H](O)[C@H](O)[C@H]2O)ccc1O (some centres not stated)
inactive: outcome [1] inactive [at 17.4 µM] | Potency [2] | outcome [3] inactive [at 17.4 µM] | Potency [4]

CC(CCC1(O)OC2CC3C4CCC5CC(O[C@@H]6O[C@H](CO)[C@@H](O)[C@H](O)[C@H]6O[C@@H]6OC[C@@H](O)[C@H](O)[C@H]6O)C(O)CC5(C)C4CCC3(C)C2C1C)CO[C@@H]1O[C@H](CO)[C@@H](O)[C@H](O)[C@H]1O (some centres not stated)
inactive: outcome [1] inactive [at 9.27 µM] | outcome [2] inactive [at 9.27 µM] | outcome [3] inactive [at 9.27 µM] | activity change, negative = cytotoxicity [4] 4.8% [at 11.6 µM]

CCC(C)C(=O)O[C@@H]1[C@@H](O)[C@@H](O[C@H]2O[C@H](CO)[C@@H](O)[C@H](O)[C@H]2O)O[C@H](CO)[C@H]1O (some centres not stated)
inactive: outcome [1] inactive [at 17.4 µM] | Potency [2] | outcome [3] inactive [at 17.4 µM] | Potency [4]

CC1(O)CCC2C(C(=O)O)=COC(OC3OC(CO)C(O)C(O)C3OC(=O)/C=C/c3ccc(O)cc3)C21 (configuration not stated)
inactive: outcome [1] inactive [at 17.4 µM] | Potency [2] | outcome [3] inactive [at 17.4 µM] | Potency [4]

CN[C@@H]1[C@@H](O)[C@@H](O[C@@H]2[C@@H](O)[C@H](O[C@H]3O[C@H](CN)[C@@H](O)[C@H](O)[C@H]3O)[C@@H](N)C[C@H]2NC(=O)[C@@H](O)CN)OC[C@]1(C)O
inactive: outcome [1] | Potency [2] | outcome [3] | Potency [4]

COC(=O)c1ccc(O[C@@H]2O[C@H](CO)[C@@H](O)[C@H](O)[C@H]2O)c(OC)c1
inactive: outcome [1] | Potency [2] | outcome [3] | Potency [4]

C=C1CC[C@@H]2[C@](C)(CO[C@@H]3O[C@H](CO)[C@@H](O)[C@H](O)[C@H]3O)CCC[C@@]2(C)[C@@H]1CCC1=CCOC1=O
inactive: outcome [1] inactive [at 17.4 µM] | Potency [2] | outcome [3] inactive [at 17.4 µM] | Potency [4]

CC1(C)CCCC2(C)C3=C(C(=O)OC3O)C(O)CC12 (configuration not stated)
inactive: outcome [1] | Potency [2] | outcome [3] | Potency [4]

COC1C=C([C@@H]2CC=C3[C@@]4(C)C(CC[C@]32C)[C@@]2(C)C=CC(=O)C(C)(C)C2C[C@H]4OC(C)=O)C(=O)O1 (some centres not stated)
inactive: outcome [1] inactive [at 17.4 µM] | Potency [2] | outcome [3] inactive [at 17.4 µM] | Potency [4]
